For twelve molecules, Potency and viability results are on record in PubChem BioAssay (NCATS).

Results filed as inconclusive are left out. Calls of active or inactive are those of the source. The call rests on the fitted dose curve; in most records, active means well fitted cell-killing curve with a large enough effect; inconclusive means small, poorly fitted or top-dose-only effect, or effect the other way; inactive means no such curve, though single readings can be large or run the other way.

The term viability denotes a read-out of living cells in per cent, often relative to untreated cells.
Potency means the concentration at half of the fitted maximal effect.

This assay in a line: Quantitative High-Throughput drug screen in 47 multiple myeloma cell lines against the NCATS MIPE library collection: KMS21BM_JCRB cell viability assay (AID 1918974). Conditions: ATP luminescence, 48 h; viability: at 45.8 µM unless noted. The gist of the method:
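Inhibition of cell viability is measured here. Each line was plated at 500 cells per well, treated with MIPE 4.0 drugs, kept 48 hours at 37C, then assayed for ATP content by CellTiter-Glo luminescence.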
In the case of `Cc1ccc(C(N)=O)cc1Nc1nccc(-c2cn(C(C)C)c3cnccc23)n1`, the Potency is 935 nM (active).
Turning to `O=C1CCC[C@@H]2[C@H]3CCC[N+]4([O-])CCC[C@@H](CN12)[C@@H]34` (some centres not stated), the viability is 154% (active).
For the molecule `Cc1ccc(NC(=O)C2(c3ccc4c(c3)OC(F)(F)O4)CC2)nc1-c1cccc(C(=O)O)c1`, the Potency was 46.9 nM (active).
For the molecule `COc1ccc(OC)c(-c2nnc3ccc(-c4ccc(OC)c(O[C@@H]5CCOC5)c4)nn23)c1`, the Potency is 7430 nM (active).
As to `COc1cc(C(C)C)c2c(c1)S(=O)(=O)N(COc1cc(=O)n3cccc(OCCN4CCCCC4)c3n1)C2=O`, the Potency was 18700 nM (active).
Still for that read-out and setting: the result for `C[C@@H](Oc1cc(-c2cnn(C3CCNCC3)c2)cnc1N)c1c(Cl)ccc(F)c1Cl` reads 8330 nM (active); that for `O=C(c1ccc(Nc2nccc(-c3cc4ccccc4s3)n2)cc1)N1CCC(N2CCCC2)CC1`, 5260 nM (active); that for `CC(C)c1ccc(Cn2ccc3c4c(N)nc(NC5CC5)nc4ccc32)cc1`, 1320 nM (active).
On the same count and under the same terms, the result for `COc1cc2c(cc1-c1c(C)noc1C)ncc1[nH]c(=O)n([C@H](C)c3ccccn3)c12` reads 743 nM (active); that for `OCCCNc1cc(-c2ccnc(Nc3cccc(Cl)c3)n2)ccn1`, 37.2 nM (active); that for `CC(C)(C)OC(=O)Nc1ccc(-c2cc(C(=O)NCCCCCCC(=O)NO)no2)cc1`, 935 nM (active).
For `NC(=O)Nc1cc(-c2cccc(F)c2)sc1C(=O)N[C@H]1CCCNC1`, the Potency is 235 nM (active).
